Bioassay records: PubChem BioAssay, National Center for Advancing Translational Sciences (NCATS)
Shiga toxin inh: A qHTS for Small Molecule Inhibitors of Shiga Toxin; inhibition, % at 38.7 µM; 9.2% of 290,000 active; Vero cells, Shiga toxin protein synthesis inhibition reporter; in the data active = inhibition mostly above about 28%, no sharp cut-off; inactive = mostly below about 43%; also: 0% is about no effect
Pf growth 96h: Primary qHTS for delayed death inhibitors of the malarial parasite plastid, 96 hour incubation; 6.9% of 320,000 active; AID 504834, 2011; P. falciparum luciferase reporter growth, 96 h; Potency, µM (highest dose often 28.7 µM), for inactives: at the highest dose activity change, negative = inhibition, usual class: inhibitors; also: potency is read from the fitted curve at half-maximal effect; % is scaled to controls: 0 for no effect and ±100 for the full control effect
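Delayed-death screen, second-generation endpoint: infected erythrocytes, 2% hematocrit, 0.05% parasitemia final; 96 hours at 37 C, 5% CO2; luciferase detection reagent; luminescence decrease equals reduced growth.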
CHX counter: Cycloheximide Counterscreen for Small Molecule Inhibitors of Shiga Toxin. cell reporter, cycloheximide protein synthesis inhibition counterscreen. max response, %. 12% of 300,000 active; in the data active = max response mostly above about 13%, no sharp cut-off; inactive = mostly below about 14%; also: read at 38.3 µM for the half of the compounds with a filed dose; 0% is about no effect
Pf growth 48h: Primary qHTS for delayed death inhibitors of the malarial parasite plastid, 48 hour incubation. P. falciparum luciferase growth in erythrocytes, 48 h. Potency, µM (titrated, usually from 28.7 µM), without a hit: top-dose activity change, negative = inhibition, usual class: inhibitors. 5.9% of 310,000 active. AID 504832, 2011; also: potency is read from the fitted curve at half-maximal effect; % is scaled to controls: 0 for no effect and ±100 for the full control effect
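In quantitative HTS format, infected erythrocytes bearing luciferase-reporter parasites were treated for a single generation at 37 C. Luminescence after adding detection reagent served as the growth measure.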
Active calls of the source: *; ? = inconclusive; . = no result given; [ ] = another dose, or the depositor's remark. Rows were chosen to be rich in hits. Some 21% of all compounds tested hit in one or more screens of this group. Unless noted, calls follow the shape of the dose curve; as a rule, active = well fitted inhibition curve with a large enough effect; inconclusive = small, poorly fitted or top-dose-only effect, or another doubt; inactive = no such curve, though single readings can be large or run the other way.

SMILES | Shiga toxin inh | Pf growth 96h | CHX counter | Pf growth 48h
CC(=O)Nc1ccc(OCC(=O)NCCc2ccc(Cl)cc2)cc1 | -18 | 13µM* | -2 | 24%
O=C(COc1ccc2c(-c3ccccc3)cc(=O)oc2c1)NCCCn1ccnc1 | 3 | -13% | 1 | ?
O=C(Cn1nc(-c2cccc(Cl)c2)ccc1=O)NCC1COCCO1 (stereo not given) | . | 61% | . | -2%
CCOC(=O)CNC(=O)CSc1nnc(NC(=O)c2ccc(C)cc2)s1 | -13 | 235% | -5 | 156%
Cc1ccc(S(=O)(=O)N(C)CC(=O)NNC(=O)Cc2cccc(F)c2)cc1 | . | 11% | . | 2%
CCOP(=O)(OCC)C(Nc1ccc(C(=O)O)cc1)c1ccccc1 (stereo not given) | -7 | 5% | -1 | -1%
CC1CCCCC1NC(=S)Nc1ccc(Cl)cc1Cl (stereo not given) | 31* | 0% | 12 | ?
O=C1/C(=C/c2ccc(F)cc2)Oc2cc(OC(=O)N3CCOCC3)ccc21 | 39 | 23% | -2 | ?
CCOc1ccccc1NC(=O)c1ccc2c(=O)n3c(nc2c1)CCCCC3 | -5 | 33% | 14 | ?
CCc1ccc(CN(C)C(=O)c2cc(COc3cc(C)c(Cl)c(C)c3)on2)nc1 | 20 | 145% | -7 | -13%
FC(F)(F)c1ccc2c(c1)N(CCCN1CCN(CCCl)CC1)c1ccccc1S2 | 26 | . | -3 | 9.3µM*
CS(=O)(=O)c1ccc([C@@H](O)[C@@H](CF)NC(=O)C(Cl)Cl)cc1 | . | 3.3µM* | . | 12µM*
O=C(OCc1ccc(Cl)c(Cl)c1)c1ccc[nH]1 | 111* | 102% | 23* | 87%
OCCN1CCN(CCCN2c3ccccc3C=Cc3ccccc32)CC1 | -6 | 6µM* | -5 | 6.7µM*
N#CC1(NC(=O)CN2CCc3ccccc3C2)CCCC1 | -12 | -11% | -5 | 7%
CCOC(=O)c1ccc(Nc2nc(C)nc3c2nnn3Cc2ccccc2)cc1 | -7 | ? | -4 | ?
CCOc1ccc(S(=O)(=O)NC(C)C)cc1C(N)=O | 2 | ? | -2 | 23%
Cn1nnc2cc(C(=O)Nc3cccnc3)ccc21 | 7 | . | 6 | 29%
OCCCN1CCN(CCOc2ccccc2-c2ccccc2)CC1 | 9 | 10µM* | 1 | ?
Cc1ccc(OCCn2cnc3sc(C(N)=O)c(C)c3c2=O)cc1 | -3 | 12% | 10 | ?
Cc1ccc(C(=O)N2CCC(C(=O)c3c(C)cc(C)cc3C)CC2)cc1 | -4 | ? | -1 | ?
Cc1onc(C(=O)Nc2cccc(C(F)(F)F)c2)c1[N+](=O)[O-] | 22 | -1% | 27* | 20%
COCCCN(C(=O)CSCc1c(C)noc1C)c1c(N)n(Cc2ccccc2)c(=O)[nH]c1=O | . | ? | . | -4%
CCC(C)c1ccccc1N1CC(C(=O)Nc2ccc(N3CCOCC3)cc2)CC1=O (stereo not given) | . | ? | . | -26%
Cc1cc(=O)oc2cc(OC(=O)CCCCCN3C(=O)c4ccccc4C3=O)ccc12 | 7 | 45% | -4 | -6%
SMILES | Shiga toxin inh | Pf growth 96h | CHX counter | Pf growth 48h
OCCCc1nc2n(n1)C(c1cccs1)C=C(c1ccccc1)N2 (stereo not given) | -14 | 2% | -1 | .
COc1ccc(N2CCN(C(=O)CN(C)S(=O)(=O)c3cnc[nH]3)CC2)cc1 | -13 | -5% | -3 | -4%
Oc1cccc(/C=N/Nc2ccc(Cl)nn2)c1 | 68* | 11% | 42* | .
C/C(CC(=O)Nc1ccc(N(C)C)cc1)=N\NC(=O)c1ccccc1O | . | 3% | 16* | ?
Cc1nc2ccc(NC(=S)NC3CCCCC3)cc2nc1C | 102* | ? | 42* | 143%
COc1ccc(Cn2c(-c3ccc(OC)cc3)nc3ccccc32)cc1 | 12 | 21% | 7 | ?
C=CCn1c(SCc2ccccc2Cl)nnc1-c1sc2nc(C)cc(C)c2c1N | 2 | ? | 1 | 12µM*
N=C1CCC(=N)c2c1c(O)c1ccccc1c2O | 4 | ? | 13* | ?
COc1ccc(CCNC(=O)c2ccc(N(C)S(=O)(=O)c3ccc(C)cc3)cc2)cc1 | -3 | 4% | -3 | ?
Cc1ccc(Nc2nc(N)nc(CSc3nccn3C)n2)c(C)c1 | 42* | . | 18* | 89%
NC(CC(=O)O)c1ccc(Br)cc1 (stereo not given) | -9 | 9.3µM* | -4 | 3%
COC(=O)c1cc(Cc2ccc(N)c(C(=O)OC)c2)ccc1N | -4 | 73% | -2 | .
Cc1[nH]c(=O)[nH]c(=O)c1S(=O)(=O)Nc1ccc(F)c([N+](=O)[O-])c1 | 4 | -1% | 1 | 16%
C/C(CC(=O)Nc1ccc([N+](=O)[O-])cc1)=N\NC(=O)c1ccccc1O | . | 26% | 24* | 37%
COc1ccccc1[C@@H]1C(c2cccc(Cl)c2)=NN(c2ccccc2)[C@H]1C(=O)N1CCOC1=O | 12 | 10µM* | 9 | 15µM*
COc1cc(-n2c(=O)c3ccccc3n(CC(=O)OCc3ccccc3)c2=O)cc(OC)c1OC | -14 | 9.3µM* | -3 | 10%
Nc1ccc2ncccc2c1N | 42* | ? | 28* | ?
O=[N+]([O-])c1ccc(Cl)c(C[n+]2cccc3ccccc32)c1 | -17 | 30% | -1 | ?
O=C(Nc1ccc(O)cc1)c1c(O)c2c([nH]c1=O)CCCC2 | 146* | 28% | 44* | 345%
Cc1ccc(S(=O)(=O)N2CCOCC2)cc1C(=O)Nc1nc(-c2cccnc2)cs1 | -11 | -9% | 1 | 9.3µM*
Clc1ccc(-c2csc(Nc3ccccc3)[n+]2Cc2ccco2)c(Cl)c1 | 110* | ? | 48* | 12µM*
C(=N\Nc1nncc2ccccc12)/c1ccccc1 | 73* | 0% | 50* | 154%
Cc1cc(C)nc(SCC(=O)Nc2ccc3c(c2)OCO3)n1 | 8 | ? | 8 | 19%
C=CC[n+]1c(-c2ccc(Cl)cc2Cl)csc1Nc1ccc(NC(C)=O)cc1 | -16 | -81% | -2 | ?
O=C(COC(=O)c1ccc(O)cc1)Nc1cc(S(=O)(=O)N2CCOCC2)ccc1Cl | . | 4.7µM* | . | ?
